# Compounds with a hit are over-represented: about 9.2% of the library has one in this group of screens.
# HPGD block: HPGD (human) dehydrogenase inhibition. P15428. Potency, µM, inactives show at the highest dose activity change, negative = inhibition, most hits filed as inhibitors. purified HPGD, NADH fluorescence kinetic, PGE2 substrate. 4.3% of 150,000 active. AID 894; further: on the % scale 0 is the no-effect control and ±100 the full control effect
#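 NADH formation kinetics: reaction with 30 uM PGE2 and 1 mM NAD+ (final), 20 nM enzyme, Tris-HCl pH 8 with Tween 20, after 15 min compound preincubation at room temperature. Fluorescence change, last versus first of five reads.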
# HTT cytoprotect: cytoprotection in Huntington HTT-Q103 PC12 cell model | PC12 HTT-Q103 induced, cytoprotection, ATP luminescence, 40 h | Potency, µM (series often up to 56.4 µM), for inactives: cytoprotection (ATP increase), usual class: activators | 0.14% of 230,000 active; active means well fitted curve in the direction sought with a large enough effect; inconclusive means small, poorly fitted or top-dose-only effect, or another doubt; inactive means no such curve, though single readings can be large; an effect the other way counts as inactive or inconclusive; further: % of control where 0% means no effect; nearly all actives have a fitted effect of over 45% in size
#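 Stable PC12 Q103-GFP cells in serum-supplemented, phenol red-free DMEM; induction by tebufenozide at 100 nM final; compound dose series; cell viability quantified luminescently from ATP.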
# Lamin A splicing: changes lamin A minigene splicing in HeLa cells; HeLa LMNA splicing GFP/RFP minigene ratio, 48 h; AID 1487; Potency, µM (top dose mostly 46.1 µM), inactives show at the highest dose ratio change, negative = inhibition, most hits filed as inhibitors; 0.01% of 200,000 active; active means well fitted inhibition curve with a large enough effect in the signal ratio, with a control signal flat, not every such curve was filed as active; inconclusive means small, poorly fitted or top-dose-only effect, or effect the other way, or a change in a side signal; the % refers to the signal ratio; further: on the % scale 0 is the no-effect control and ±100 the full control effect
#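 Read-out is the ratio of GFP to DsRed2 object intensity, acquired by 488 nm laser-scanning cytometry on HeLa lamin A-EGFP minigene reporter cells. Compound incubation 48 hrs at 37 °C in Opti-MEM with 2% FBS; DMSO 0.5% final.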
# ALDH1A1 block: inhibitors of human aldehyde dehydrogenase 1A1; 7.3% of 220,000 active; P00352; Purified ALDH1A1, NADH fluorescence, propionaldehyde substrate; Potency, µM (top dose mostly 75.3 µM), inactives show at the highest dose activity, negative = inhibition, usual class: inhibitors;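 further: plate controls were no enzyme wells and a reference inhibitor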
# Target sequence (P00352 whole entry, looked up): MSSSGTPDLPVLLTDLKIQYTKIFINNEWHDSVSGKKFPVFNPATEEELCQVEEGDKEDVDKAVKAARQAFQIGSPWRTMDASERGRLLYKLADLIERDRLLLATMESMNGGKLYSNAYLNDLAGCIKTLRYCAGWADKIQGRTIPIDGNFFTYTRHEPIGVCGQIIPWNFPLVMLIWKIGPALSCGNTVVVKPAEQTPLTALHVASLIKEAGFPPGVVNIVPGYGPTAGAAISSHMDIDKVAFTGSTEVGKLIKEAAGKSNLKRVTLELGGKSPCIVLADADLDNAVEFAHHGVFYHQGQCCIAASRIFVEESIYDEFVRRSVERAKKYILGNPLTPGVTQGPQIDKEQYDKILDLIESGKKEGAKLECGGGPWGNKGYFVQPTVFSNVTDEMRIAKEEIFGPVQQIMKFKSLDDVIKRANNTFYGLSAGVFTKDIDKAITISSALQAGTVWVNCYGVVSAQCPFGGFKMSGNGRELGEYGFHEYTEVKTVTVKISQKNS
# KDM4E inh: JMJD2E (human) inhibition | B2RXH2 | JMJD2E catalytic domain, FDH-coupled NADH fluorescence (FDH is formaldehyde dehydrogenase) | Potency, µM (titrated, usually from 57.1 µM), for the others: at the top dose activity change, negative = inhibition, usual class: inhibitors | 1.6% of 230,000 active | AID 2147;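 further: 0% = wells with enzyme and -100% = buffer wells without enzyme; nearly all actives have a fitted effect of over 50% in size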
# HttQ103 aggreg: reduces HttQ103-GFP aggregates in PC12 cells; Potency, µM (doses to about 46.1 µM), inactives show at the highest dose activity change, negative = inhibition, usual class: inhibitors; AID 1688; 1.1% of 220,000 active; PC12 HttQ103-GFP aggregates, Acumen cytometry, 40 h; active means well fitted curve in the direction sought with a large enough effect; inconclusive means small, poorly fitted or top-dose-only effect, or another doubt; inactive means no such curve, though single readings can be large; an effect the other way counts as inactive or inconclusive; further: on the % scale 0 is the no-effect control and ±100 the full control effect; nearly all actives have a fitted effect of over 60% in size
#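 Inducible Q103 Huntingtin exon 1–GFP PC12 line, 1500 cells/well in phenol red free DMEM with 5% equine and 5% calf serum. Tebufenozide 100 nM induced expression; compounds titrated; aggregates quantified by cytometry.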
# Starred values were filed as active, the others as inactive; ? = inconclusive; . = no result shown; [ ] = another dose, or the depositor's remark. Unless noted, the call rests on the fitted dose curve; in most records, active means well fitted inhibition curve with a large enough effect (not every such curve was filed as active); inconclusive means small, poorly fitted or top-dose-only effect, or another doubt; inactive means no such curve, though single readings can be large or run the other way. Potency means the concentration at half of the fitted maximal effect.
SMILES,HPGD block,HTT cytoprotect,Lamin A splicing,ALDH1A1 block,KDM4E inh,HttQ103 aggreg
Cc1cc[n+](-c2[nH]c(=O)sc2/C=N/N=C(\[O-])c2ccccc2)cc1,.,-20%[10 µM],.,13µM*,?,5%[9.22 µM]
COc1cccc(Nc2nc(-c3ccc4c(c3)OCCO4)cs2)c1,-22%,-78%,?,?,-7%,?
Cn1c(=O)c(-c2cccc(F)c2)nc2cncnc21,.,-49%,-1%,?,.,.
Cc1ccc(S(=O)(=O)Nc2ccccc2C=O)cc1,-9%,-7%[10 µM],.,6%[13.5 µM],.,.
COc1ccc(Cc2nnc(SCc3ccc([N+](=O)[O-])cc3)o2)cc1,.,.,?,?,1%,7.1µM*
OC(CNc1ccccc1)COc1ccc(OCC(O)CNc2ccccc2)cc1 (stereo not given),-16%,-75%,?,4%,-3%,11µM*
C=CCN1C(=O)CS/C1=N\N=C\c1cccc([N+](=O)[O-])c1,.,-27%,.,?,6%,1%
CCN(CC)S(=O)(=O)c1ccc(N/N=C/c2cc(OC)ccc2O)nc1,-4%,-88%[10 µM],?,4%,13µM*,2.8µM*
COCCNC(=O)/C(C#N)=C/c1ccc(O)cc1,.,-10%[10 µM],.,.,-15%,-31%[9.22 µM]
Cc1ccccc1NS(=O)(=O)c1cc(C(=O)Nc2cccc([N+](=O)[O-])c2)ccc1C,-11%,25%[10 µM],?,22µM*,-3%,?
CC(=O)n1c2ccccc2c2c(C#N)c(N3CCCCC3)sc21,.,-13%[0.074 µM],.,.,.,.
CC(C)n1nnc2cc(C(=O)O)ccc21,?,-41%,.,-4%,.,.
CC(C)c1nnc(NC(=O)CS(=O)(=O)Cc2ccccc2)s1,.,18%[10 µM],.,7.9µM*,-1%,4%[9.22 µM]
O=[N+]([O-])c1ccccc1S(=O)(=O)N1CCN(CC2CC=CCC2)CC1 (stereo not given),.,-38%,-12%[46 µM],14µM*,?,5%[9.22 µM]
COc1ccc(N=Cc2cc(Cc3ccccc3Cl)cc([N+](=O)[O-])c2O)cc1OC,.,35µM*,.,7.1µM*,?,22µM*
Cc1cc2ncc(C(=O)Nc3ccsc3C(=O)O)c(C)n2n1,.,-55%,.,14µM*,-22%,3%
Nc1c(N2CCCC2)cc(Cl)c2nonc12,.,-23%[0.074 µM],-19%,?,?,-15%
COc1ccc(CCNC(=O)Cc2cccs2)cc1,35µM*,.,9%,2%,-1%,-3%
CCc1ccccc1NC(=O)NCc1ccc2c(c1)CCN2C(=O)c1ccccc1,.,.,-11%[46 µM],.,.,.
COc1cc2c(=O)n(Cc3ccccc3)c(=O)n(CC(=O)NCC3CCCO3)c2cc1OC (stereo not given),?,14%,-1%,?,?,7%
C#CCCOC(=O)Nc1ccccc1,.,10%[10 µM],.,.,7%,14%[9.22 µM]
COc1ccc(CNc2ncnc3c2nc2n3CCCC2)cc1,.,.,12%[46 µM],.,.,.
Cn1ncc2c(Nc3cccc(C(=O)O)c3)ncnc21,-18%,-3%,5%,13µM*,-2%,0%
COc1ccc(C(C[N+](=O)[O-])c2c(C)[nH]c3ccccc23)cc1OC (stereo not given),-4%,29%[10 µM],-1%,-13%,5%,9%
C[C@H]1Cc2c(-c3ccccc3)nc3c(c2CO1)CN(C(=O)c1cc(I)ccc1F)CC3,-1%,-20%[10 µM],11%[9.22 µM],18%[13.5 µM],1%[11.4 µM],.
SMILES,HPGD block,HTT cytoprotect,Lamin A splicing,ALDH1A1 block,KDM4E inh,HttQ103 aggreg
O=C(CSc1nnc(-c2ccco2)n1Cc1ccccc1)NCc1ccccc1,-19%,22%[10 µM],-3%,-4%,0%,0%
Cn1c(=O)c2c(nc(N3CCCCCC3)n2CC(O)COc2ccccc2)n(C)c1=O (stereo not given),-9%,-9%[10 µM],-1%,1.6µM*,3%,20%
CCCCc1ccc(CC(=O)O)cc1,32µM*,0%,0%,14µM*,-26%,-10%
CCc1ccccc1N1C(=O)N(Cc2cccc(Cl)c2)c2ccccc2S1(=O)=O,.,.,-20%[46 µM],.,.,.
O=C(c1csnn1)N1CCC[C@@]2(CCN(Cc3ccccc3)C2)C1,3%,?,.,12%,.,.
CC(C)Oc1ccc(C(=O)NC2=NCCS2)cc1,.,-221%,?,20µM*,-25%,-11%
COCCn1c(=S)[nH]c2cc(C(=O)N3CCN(c4ccc(F)cc4)CC3)ccc2c1=O,.,-8%[0.074 µM],?,?,8%,-24%
O=C(NCc1ccccn1)C1C2C=CC(C2)C1C(=O)Nc1ccc(F)cc1 (stereo not given),16µM*,28%[1.9 µM],-4%,10%,-5%,7%
O=C(CSc1ncn[nH]1)Nc1cc(S(=O)(=O)N2CCCC2)ccc1Cl,.,-14%,.,16µM*,?,-4%
O=C(c1ccccc1)N1CCc2ccccc21,28µM*,15%,-4%,?,3%,15%
CCn1cc(C(=O)NCCc2ccccc2)c(=O)c2cc(S(=O)(=O)N3CCCC3)ccc21,.,18%,.,32µM*,7%,-14%
N#Cc1c(Nc2ccc(F)cc2)sc(C(=O)c2ccccc2)c1N,?,-13%[10 µM],-15%,?,-4%,?
O=C(NCc1ccc2c(c1)OCO2)c1cccs1,28µM*,-27%,1%,9%,-4%,-8%
Cc1ccc(C)c2c3c([nH]c12)-c1nonc1CC3,-22%,-6%,-12%,22µM*,?,-8%[9.22 µM]
O=C(CCN1C(=O)c2ccccc2C1=O)N(CCO)Cc1ccccc1,-10%,3%,17%,?,9%,13%
CC(SCc1ccccc1)C(=O)NN=C1CCN(C)CC1 (stereo not given),-15%,0%[10 µM],-7%,1.3µM*,190%,-20%
CCOc1ccc(N(CC(=O)Nc2ccc(OC)cc2)S(C)(=O)=O)cc1,-10%,-1%[10 µM],0%,18µM*,5%,12%
COc1ccc(NC(=O)CCN2C(=O)c3ccc([N+](=O)[O-])cc3C2=O)c(OC)c1,-17%,.,12%,20µM*,8%,11%
N#Cc1cccc(NC(=O)N2CC[C@@]3(CCCN(C(=O)c4cc(C(F)(F)F)cc(C(F)(F)F)c4)C3)C2)c1,-10%,-10%,.,5%,.,.
